# Several values for one entry are separate records, joined by “and”; a condition that tells them apart may be missing. Equal entries are not always repeated. Results filed as inconclusive are left out. Entries that show only a call come without a potency. Activity calls are given as the source filed them. Unless noted, calls come from the whole dose curve; as a rule, active = well fitted curve in the direction sought with a large enough effect; inconclusive = small, poorly fitted or top-dose-only effect, or another doubt; inactive = no such curve, though single readings can be large; an effect the other way counts as inactive or inconclusive.
# Experiments:
# [1] = biological target: Thyroid hormone receptor beta (Homo sapiens) (UniProt P10828); assay: qHTS assay for small molecule agonists of thyroid hormone receptor beta signaling (AID 588545; calls by dose curve); conditions: TR-UAS-bla GripTite HEK 293, beta-lactamase ratio, agonist mode, 18 h, percent of T3 response, DMSO as zero; series mostly up to 76.7 µM
# Sequence of Thyroid hormone receptor beta (Homo sapiens) (P10828 whole entry, looked up): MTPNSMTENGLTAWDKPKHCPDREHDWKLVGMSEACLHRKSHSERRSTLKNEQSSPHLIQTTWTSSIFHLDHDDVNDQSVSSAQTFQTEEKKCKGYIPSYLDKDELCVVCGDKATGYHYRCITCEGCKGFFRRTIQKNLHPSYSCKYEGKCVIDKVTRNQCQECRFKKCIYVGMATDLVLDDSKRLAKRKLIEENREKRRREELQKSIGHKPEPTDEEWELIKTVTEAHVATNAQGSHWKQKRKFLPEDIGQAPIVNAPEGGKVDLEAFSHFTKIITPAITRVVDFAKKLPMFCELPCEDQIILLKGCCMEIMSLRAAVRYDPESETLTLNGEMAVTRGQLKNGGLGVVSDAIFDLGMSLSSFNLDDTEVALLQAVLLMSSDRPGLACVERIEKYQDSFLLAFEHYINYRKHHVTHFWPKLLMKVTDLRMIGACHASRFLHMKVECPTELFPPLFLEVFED
# Summary of the method: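 Efficacy and EC50 values derive from Hill fits of qHTS titration data, normalized to 10 nM T3 and DMSO-only wells. HEK 293 reporter cells were stimulated for 18 hrs at 37 C, with beta-lactamase activity measured by CCF4 fluorescence.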
# [2] = qHTS assay for small molecule antagonists of retinoid X receptor alpha signaling (AID 588546; active = well fitted inhibition curve with a large enough effect in the signal ratio, with a control signal flat, not every such curve was filed as active; the % refers to the signal ratio;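 note: cells stimulated with 9-cis-retinoic acid as agonist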); conditions: HEK293T RXRa-UAS-bla, beta-lactamase ratio, antagonist mode; measured here: W530 green channel, cytotoxicity proxy
# Summary of the method: (§1)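 Beta-lactamase reporter inhibition, read as CCF4 fluorescence ratio (ex 405, em 460/530 nm) after 2 h at RT. HEK293T UAS-bla cells, 2500/well, were stimulated with 9-cis-RA at 500 or 100 nM final alongside test compound for 18 h at 37 C.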
# [3] = biological target: Retinoic acid receptor RXR-alpha (Homo sapiens) (UniProt P19793); assay: as above; conditions: HEK293T RXRa-UAS-bla, beta-lactamase ratio, antagonist mode
# Sequence of Retinoic acid receptor RXR-alpha (Homo sapiens) (P19793 whole entry, looked up): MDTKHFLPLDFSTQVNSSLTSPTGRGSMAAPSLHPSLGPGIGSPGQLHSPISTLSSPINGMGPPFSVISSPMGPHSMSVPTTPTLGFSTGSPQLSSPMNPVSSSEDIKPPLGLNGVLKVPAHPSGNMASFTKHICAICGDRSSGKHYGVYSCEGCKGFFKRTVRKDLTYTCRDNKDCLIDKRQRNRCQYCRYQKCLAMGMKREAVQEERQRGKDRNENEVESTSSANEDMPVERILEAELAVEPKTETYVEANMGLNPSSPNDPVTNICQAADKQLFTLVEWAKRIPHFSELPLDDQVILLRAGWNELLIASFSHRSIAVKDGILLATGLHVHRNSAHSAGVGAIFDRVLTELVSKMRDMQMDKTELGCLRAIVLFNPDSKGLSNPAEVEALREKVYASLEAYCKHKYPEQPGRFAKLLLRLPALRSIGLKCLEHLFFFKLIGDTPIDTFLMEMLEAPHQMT
# Summary of the method: as §1
# [4] = biological target: Thyroid hormone receptor beta (Homo sapiens) (UniProt P10828); assay: qHTS assay for small molecule antagonists of thyroid hormone receptor beta signaling (AID 588547; active = well fitted inhibition curve with a large enough effect in the signal ratio, with a control signal flat, not every such curve was filed as active; the % refers to the signal ratio;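 note: cells stimulated with 0.4 nM T3 agonist during compound exposure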); conditions: TR-UAS-bla HEK293, beta-lactamase ratio, antagonist mode, 18 h
# Summary of the method: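 TR-UAS-bla GripTite HEK293 cells in 2% charcoal/dextran FBS medium were preincubated 4 h at 37 C, given compound (0.59 nM to 92 uM) plus 0.4 nM T3 (final) for 18 h, then CCF4 for 2 h at RT; Hill fit gave IC50.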
# [5] = biological target: Voltage-gated inwardly rectifying potassium channel KCNH2 (Homo sapiens) (UniProt Q12809); assay: qHTS Assay for Small Molecule Inhibitors of the Human hERG Channel Activity (AID 588834); conditions: U2OS BacMam hERG, FluxOR thallium flux fluorescence; series mostly up to 46.1 µM;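 note: top concentration of the series differs between compounds; lower thallium flux fluorescence means stronger hERG block; nearly all actives have a fitted effect of over 50% in size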
# Sequence of Voltage-gated inwardly rectifying potassium channel KCNH2 (Homo sapiens) (Q12809 whole entry, looked up): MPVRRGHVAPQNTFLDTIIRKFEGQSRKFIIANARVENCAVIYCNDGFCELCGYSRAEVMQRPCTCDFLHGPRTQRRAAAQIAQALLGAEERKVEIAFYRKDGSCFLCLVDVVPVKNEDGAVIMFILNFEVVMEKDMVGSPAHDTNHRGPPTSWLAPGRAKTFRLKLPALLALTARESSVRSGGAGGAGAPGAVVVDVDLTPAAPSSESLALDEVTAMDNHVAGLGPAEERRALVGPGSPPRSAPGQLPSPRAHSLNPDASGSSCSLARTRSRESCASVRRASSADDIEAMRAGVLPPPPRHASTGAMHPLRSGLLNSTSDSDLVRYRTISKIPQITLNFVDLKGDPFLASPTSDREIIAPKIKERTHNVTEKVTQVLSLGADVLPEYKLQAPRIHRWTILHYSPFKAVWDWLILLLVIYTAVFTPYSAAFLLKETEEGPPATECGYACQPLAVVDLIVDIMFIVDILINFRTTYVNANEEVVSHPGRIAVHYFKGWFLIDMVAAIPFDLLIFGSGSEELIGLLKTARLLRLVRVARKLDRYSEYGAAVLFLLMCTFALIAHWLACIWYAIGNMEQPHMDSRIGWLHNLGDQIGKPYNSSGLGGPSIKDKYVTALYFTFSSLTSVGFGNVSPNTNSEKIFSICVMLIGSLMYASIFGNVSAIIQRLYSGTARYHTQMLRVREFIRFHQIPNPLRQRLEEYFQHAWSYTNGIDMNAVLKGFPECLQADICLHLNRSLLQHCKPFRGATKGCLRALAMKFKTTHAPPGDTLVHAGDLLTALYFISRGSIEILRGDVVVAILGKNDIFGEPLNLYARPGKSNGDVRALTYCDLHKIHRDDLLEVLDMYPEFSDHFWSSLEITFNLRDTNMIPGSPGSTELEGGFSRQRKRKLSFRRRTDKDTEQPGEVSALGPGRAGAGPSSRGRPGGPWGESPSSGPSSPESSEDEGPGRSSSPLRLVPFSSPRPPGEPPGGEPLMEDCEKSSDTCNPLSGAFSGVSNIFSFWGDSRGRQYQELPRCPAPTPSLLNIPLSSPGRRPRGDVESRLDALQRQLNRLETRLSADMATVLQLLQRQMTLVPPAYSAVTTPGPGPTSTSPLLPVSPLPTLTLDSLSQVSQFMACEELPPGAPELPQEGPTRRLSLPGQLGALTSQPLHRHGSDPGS
# Summary of the method: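 U2OS cells BacMam-transduced with hERG, 2000 cells/well, compound ~10 min at 37 °C before stimulation buffer. FluxOR thallium flux fluorescence read kinetically on FDSS; decrease indicates block; AC50 from Hill fits.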
# [6] = biological target: Luciferin 4-monooxygenase (Photinus pyralis) (UniProt P08659); assay: Biochemical firefly luciferase enzyme assay for NPC (AID 624030);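 note: purified P. pyralis luciferase at 10 nM with luciferin and ATP substrate; nearly all actives have a fitted effect of over 70% in size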; conditions: purified P. pyralis luciferase, luminescence, 5 min; series mostly up to 58.6 µM
# Sequence of Luciferin 4-monooxygenase (Photinus pyralis) (P08659 whole entry, looked up): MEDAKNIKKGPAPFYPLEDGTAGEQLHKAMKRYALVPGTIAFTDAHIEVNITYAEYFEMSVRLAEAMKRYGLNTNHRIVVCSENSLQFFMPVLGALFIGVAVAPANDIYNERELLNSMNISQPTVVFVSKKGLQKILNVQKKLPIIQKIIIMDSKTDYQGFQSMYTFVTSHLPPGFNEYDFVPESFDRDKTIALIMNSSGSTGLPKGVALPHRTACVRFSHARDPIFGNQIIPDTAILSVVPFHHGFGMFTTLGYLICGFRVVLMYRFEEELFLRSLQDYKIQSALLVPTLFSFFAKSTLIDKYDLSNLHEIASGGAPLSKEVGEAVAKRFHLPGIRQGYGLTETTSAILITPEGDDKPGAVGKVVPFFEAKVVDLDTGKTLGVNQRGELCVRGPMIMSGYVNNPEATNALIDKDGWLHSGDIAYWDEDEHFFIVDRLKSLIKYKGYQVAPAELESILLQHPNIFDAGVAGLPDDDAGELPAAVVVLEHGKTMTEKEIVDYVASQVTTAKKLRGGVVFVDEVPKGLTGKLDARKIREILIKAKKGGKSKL
# Summary of the method: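 Counter-screen for direct inhibition of the luciferase enzyme by approved-drug library compounds, run at 10 nM enzyme in 50 mM Tris acetate (final). Luminescence was read within 5 min of enzyme-buffer addition and normalized to PTC124 versus DMSO (0%).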
# [7] = S16 Schwann cell viability assay (CellTiter-Glo assay) (AID 624031); conditions: S16 rat Schwann cells viability, 24 h; series mostly up to 57.5 µM;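 note: native untransfected S16 rat Schwann cells; cellular ATP luminescence as a viability measure; nearly all actives have a fitted effect of over 70% in size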
# Summary of the method: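 Rat S16 Schwann cells without reporter constructs received compound or DMSO for 24 h at 37 °C under 5% CO2. Cellular ATP was then quantified by CellTiter-Glo luminescence, with vehicle wells defined as 0% activity and cell-free wells as reference.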
# [8] = S16 Schwann cell PMP22 intronic element firefly luciferase assay (AID 624032); conditions: S16 rat Schwann cells, PMP22 element FLuc, 24 h; series mostly up to 57.5 µM; note: nearly all actives have a fitted effect of over 30% in size
# Summary of the method: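 Rat S16 Schwann cells stably carrying a PMP22 intronic element-driven Fluc reporter were seeded overnight, then exposed to compounds for 24 h at 37 °C. Luminescence was normalized to PTC124 (positive control) and DMSO (0% activity).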
# [9] = S16 Schwann cell PMP22 intronic element beta-lactamase assay (AID 624044; calls by dose curve; note: nearly all actives have a fitted effect of over 15% in size); conditions: S16 rat Schwann cells, PMP22 element beta-lactamase FRET, 24 h; series mostly up to 38.3 µM
# Summary of the method: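 Rat S16 Schwann cells with beta-Lac driven by a PMP22 intronic element, compound-treated 24 h at 37 °C. LiveBLAzer FRET B/G read: 460 nm normalized to potassium clavulanate vs DMSO; 535 nm FRET as viability; concentration-effect curves classified.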
# [10] = biological target: Glutaminase kidney isoform, mitochondrial (Homo sapiens) (UniProt O94925); assay: qHTS for Inhibitors of Glutaminase (GLS): LOPAC Validation (AID 624146); conditions: glutaminase enzyme activity inhibition; series mostly up to 46.1 µM; note: nearly all actives have a fitted effect of over 60% in size; note: potency is the fitted concentration of half-maximal effect
# Sequence of Glutaminase kidney isoform, mitochondrial (Homo sapiens) (O94925 whole entry, looked up, canonical isoform): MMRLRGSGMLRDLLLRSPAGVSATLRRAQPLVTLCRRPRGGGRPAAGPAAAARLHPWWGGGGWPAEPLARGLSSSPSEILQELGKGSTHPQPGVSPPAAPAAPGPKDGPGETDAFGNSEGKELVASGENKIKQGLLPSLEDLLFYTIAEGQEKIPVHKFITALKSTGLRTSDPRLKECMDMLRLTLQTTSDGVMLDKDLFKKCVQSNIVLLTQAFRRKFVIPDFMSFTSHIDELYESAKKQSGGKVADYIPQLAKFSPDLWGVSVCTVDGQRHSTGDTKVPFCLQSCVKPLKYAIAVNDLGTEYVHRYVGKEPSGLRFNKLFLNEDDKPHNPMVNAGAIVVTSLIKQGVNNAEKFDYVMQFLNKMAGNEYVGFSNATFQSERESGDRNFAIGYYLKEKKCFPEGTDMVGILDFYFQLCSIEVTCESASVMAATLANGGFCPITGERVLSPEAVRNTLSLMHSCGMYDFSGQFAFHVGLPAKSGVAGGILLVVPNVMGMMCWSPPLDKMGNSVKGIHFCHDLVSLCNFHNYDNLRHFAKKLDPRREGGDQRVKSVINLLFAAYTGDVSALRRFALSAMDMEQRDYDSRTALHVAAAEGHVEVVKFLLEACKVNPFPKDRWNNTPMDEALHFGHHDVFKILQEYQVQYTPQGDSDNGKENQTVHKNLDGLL
# Summary of the method: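 Enzyme dispensed in phosphate buffer (45 mM, pH 8.2, 0.02% Tween-20), compounds pinned in, then 1 mM L-glutamine solution and the glutamate oxidase–HRP–Amplex Red mix added; fluorescence read immediately and again after 30 min at room temperature.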
# [11] = qHTS of Trypanosoma Brucei Inhibitors: LOPAC Validation (AID 624147); conditions: purified enzyme assay, luminescence, 45 min; series mostly up to 57.5 µM
# Summary of the method: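 ADP (130 uM final) triggers the TbPYK reaction after compound addition; incubation is 45 min at room temperature. Kinase-Glo Plus is then added and luminescence imaged. Normalized data are fitted to concentration-effect curves.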
# [12] = biological target: Glucagon-like peptide 1 receptor (Homo sapiens) (UniProt P43220); assay: qHTS of GLP-1 Receptor Agonists: LOPAC Validation (AID 624148); conditions: GLP-1R agonist cell assay; series mostly up to 46.1 µM;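 note: higher luminescence signal means agonism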
# Sequence of Glucagon-like peptide 1 receptor (Homo sapiens) (P43220 whole entry, looked up): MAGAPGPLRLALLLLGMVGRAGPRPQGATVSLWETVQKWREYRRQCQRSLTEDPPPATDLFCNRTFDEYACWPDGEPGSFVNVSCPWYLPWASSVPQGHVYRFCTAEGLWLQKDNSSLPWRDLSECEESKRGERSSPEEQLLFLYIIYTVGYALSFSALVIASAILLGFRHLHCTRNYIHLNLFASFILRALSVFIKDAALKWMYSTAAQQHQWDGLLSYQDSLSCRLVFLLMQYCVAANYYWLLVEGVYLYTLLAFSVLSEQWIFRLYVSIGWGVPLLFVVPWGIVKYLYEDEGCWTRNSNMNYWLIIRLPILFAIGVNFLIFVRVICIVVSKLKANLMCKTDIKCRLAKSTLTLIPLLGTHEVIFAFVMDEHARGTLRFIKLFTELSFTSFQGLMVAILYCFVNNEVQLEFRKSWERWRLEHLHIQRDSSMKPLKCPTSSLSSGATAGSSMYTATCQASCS
# Summary of the method: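 HEK293 cells stably co-expressing a cAMP-responsive luciferase reporter and a hypersensitive GLP-1R were plated 12 h at 37 °C and exposed to compounds for 4-6 hr at 37 °C, 5% CO2. Luminescence was read 12 min after adding detection reagent.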
# [13] = HTS Assay for Allosteric Antagonists of the Human D2 Dopamine Receptor: Hit Validation in HTRF (AID 624455); conditions: Cells stably expressing D1 dopamine receptor, inhibition mode; series mostly up to 46.1 µM;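 note: stable D1 dopamine receptor cell line scored for blocking the D1 response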
# Summary of the method: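 First, antagonism was screened by calcium flux in a force-coupled, inducible Hek293 Trex D2 line challenged with EC80 dopamine. Hits then went into an HTRF assay in cells stably expressing D1, testing inhibition of the D1 response.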
# [14] = qHTS of Nrf2 Activators: LOPAC Validation (AID 624149); conditions: Nrf2/ARE reporter cell assay; series mostly up to 46.1 µM
# Summary of the method: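 Luminescence read-out of ARE-luciferase activation: AREc32_Fluc cells treated with compounds for 24 hr at 37 deg C, then lysed with Steady-Glo for 30 min at room temperature before reading.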
smiles,measurement,setting,value
CCCOC(=O)c1ccc(O)cc1,outcome,[1],inactive
same,max response,[2],-12% and 3.27% and -2.1%
same,max response,[3],-6.42% (inactive) and -2.27% (inactive) and -9.81% (inactive)
same,activity change % (negative = inhibition),[4],-17.9% (inactive) and -8.82% (inactive) and 6.79% (inactive)
same,Potency,[5],inactive
same,Potency,[6],inactive
same,Potency,[7],inactive
same,Potency,[8],inactive
same,Potency,[9],inactive
CN(C)c1ccc(N=NS(=O)(=O)O)cc1,outcome,[1],inactive
same,max response,[2],-9.95% and 2.36%
same,max response,[3],-16.5% (inactive) and -8.55% (inactive)
same,activity change % (negative = inhibition),[4],-11.7% (inactive)
same,Potency,[5],inactive
Oc1ccccc1O,outcome,[1],inactive
same,activity change % (negative = inhibition),[4],-12.3% (inactive)
same,Potency,[5],inactive
same,Potency,[10],2000 nM (active)
same,Potency,[11],inactive
same,outcome,[12],inactive
same,Potency,[13],inactive
Cc1c(C(=O)O)c(O)cc2c1C(=O)c1c(O)c([C@@H]3O[C@H](CO)[C@@H](O)[C@H](O)[C@H]3O)c(O)c(O)c1C2=O,Potency,[5],inactive
S=c1[nH]c2ccccc2s1,outcome,[1],inactive
same,max response,[2],0.276% and 7.73%
same,max response,[3],18% (inactive) and -15.5% (inactive)
same,activity change % (negative = inhibition),[4],-9.82% (inactive) and 10.5% (inactive)
same,Potency,[5],inactive
COc1cc(CNC(=O)CCCC/C=C/C(C)C)ccc1O,outcome,[1],inactive
same,max response,[2],9.1%
same,max response,[3],4.06% (inactive)
same,activity change % (negative = inhibition),[4],11.7% (inactive) and 10.6% (inactive)
same,Potency,[5],inactive
same,Potency,[6],inactive
same,Potency,[7],inactive
same,Potency,[9],inactive
O=C(O)/C=C\C(=O)O,outcome,[1],inactive
same,max response,[2],0.438%
same,max response,[3],2.25% (inactive)
same,activity change % (negative = inhibition),[4],-2.36% (inactive)
CN1CCC[C@H]1c1cccnc1,outcome,[1],inactive
same,activity change % (negative = inhibition),[4],-9.11% (inactive) and 5.66% (inactive)
same,Potency,[5],inactive
same,Potency,[10],inactive
same,Potency,[11],inactive
same,outcome,[12],inactive
same,outcome,[14],inactive
same,Potency,[13],inactive

# — PubChem BioAssay (NCATS)
